# From PMC7862700, “An all-to-all approach to the identification of sequence-specific readers for epigenetic DNA modifications on cytosine”
# Legend:
# Assay in all cases: DAPPL (digital affinity profiling via proximity ligation, sequencing); 10 mM Tris-HCl pH 7.5, 50 mM NaCl, 1 mM DTT, 4% glycerol, room temperature, 30 min; GST-TFs on glutathione beads, 16-mer random dsDNA library, 0.1% formaldehyde crosslink after washing; high values mean tight binding
# [1] = target: ETV5 (Homo sapiens, UniProt P41161 1-510); settings: protein: recombinant; tags: N-terminal GST; dsDNA, one strand shown
# In short: (§1)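 Pools of DNA-barcoded human transcription factors, expressed in yeast as GST fusions on glutathione beads and combined with a tag-only sample, were incubated with 200 nmole of a 16-mer random double-stranded DNA library. Incubation took 30 min at room temperature in Tris/NaCl/DTT/glycerol buffer and was followed by washing, 0.1% formaldehyde crosslinking, proximity ligation (BsaI/T4 ligase, 1 h, 37 °C), PCR amplification and sequencing on an Illumina NextSeq500. Binding signal is the ratio of a hexamer's read frequency for a factor to its frequency for the tag-only sample.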
# [2] = target: HSF1 (Homo sapiens, UniProt Q00613 1-529); settings: protein: recombinant; tags: N-terminal GST; chain copies: 3; dsDNA, one strand shown
# In short: as §1
# [3] = target: T1, SPIC (Homo sapiens, UniProt Q8N5J4 1-248); settings: protein: recombinant; tags: N-terminal GST; dsDNA, one strand shown
# T1 sequence: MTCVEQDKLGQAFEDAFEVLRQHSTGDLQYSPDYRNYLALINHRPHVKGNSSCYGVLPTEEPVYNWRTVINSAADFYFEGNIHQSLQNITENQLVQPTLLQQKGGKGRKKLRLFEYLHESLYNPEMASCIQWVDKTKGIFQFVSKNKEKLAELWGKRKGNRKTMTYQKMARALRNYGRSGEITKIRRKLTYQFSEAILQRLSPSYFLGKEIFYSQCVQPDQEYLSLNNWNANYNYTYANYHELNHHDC
# In short: as §1
# [4] = target: ELF4 (Homo sapiens, UniProt Q99607 1-663); settings: protein: recombinant; tags: N-terminal GST; dsDNA, one strand shown
# In short: as §1
# [5] = target: T2, ELK4 (Homo sapiens, UniProt P28324-2 1-405); settings: protein: recombinant; tags: N-terminal GST; dsDNA, one strand shown
# T2 sequence: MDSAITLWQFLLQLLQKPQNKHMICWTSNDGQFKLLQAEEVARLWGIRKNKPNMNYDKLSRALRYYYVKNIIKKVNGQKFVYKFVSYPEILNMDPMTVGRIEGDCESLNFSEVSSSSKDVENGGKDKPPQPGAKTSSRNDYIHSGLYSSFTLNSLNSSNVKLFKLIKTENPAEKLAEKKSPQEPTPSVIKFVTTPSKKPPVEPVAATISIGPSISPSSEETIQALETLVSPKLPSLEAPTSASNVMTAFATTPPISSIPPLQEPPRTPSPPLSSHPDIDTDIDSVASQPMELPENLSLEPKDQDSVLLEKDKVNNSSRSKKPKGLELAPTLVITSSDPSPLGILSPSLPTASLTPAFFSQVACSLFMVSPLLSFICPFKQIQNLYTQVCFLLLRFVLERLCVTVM
# In short: as §1
# [6] = target: T3, ETV2 (Homo sapiens, UniProt O00321 1-342); settings: protein: recombinant; tags: N-terminal GST; dsDNA, one strand shown
# T3 sequence: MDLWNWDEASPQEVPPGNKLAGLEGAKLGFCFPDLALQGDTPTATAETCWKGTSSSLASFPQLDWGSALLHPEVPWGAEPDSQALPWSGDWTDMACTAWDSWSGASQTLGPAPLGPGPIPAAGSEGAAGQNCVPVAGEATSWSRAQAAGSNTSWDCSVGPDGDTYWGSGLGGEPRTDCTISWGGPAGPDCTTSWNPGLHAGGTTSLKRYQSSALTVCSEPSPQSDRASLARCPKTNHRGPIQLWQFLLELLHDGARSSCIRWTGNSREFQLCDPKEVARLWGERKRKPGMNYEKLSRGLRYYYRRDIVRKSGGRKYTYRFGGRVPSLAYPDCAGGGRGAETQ
# In short: as §1
# [7] = target: T4, ELF3 (Homo sapiens, UniProt P78545 1-371); settings: protein: recombinant; tags: N-terminal GST; dsDNA, one strand shown
# T4 sequence: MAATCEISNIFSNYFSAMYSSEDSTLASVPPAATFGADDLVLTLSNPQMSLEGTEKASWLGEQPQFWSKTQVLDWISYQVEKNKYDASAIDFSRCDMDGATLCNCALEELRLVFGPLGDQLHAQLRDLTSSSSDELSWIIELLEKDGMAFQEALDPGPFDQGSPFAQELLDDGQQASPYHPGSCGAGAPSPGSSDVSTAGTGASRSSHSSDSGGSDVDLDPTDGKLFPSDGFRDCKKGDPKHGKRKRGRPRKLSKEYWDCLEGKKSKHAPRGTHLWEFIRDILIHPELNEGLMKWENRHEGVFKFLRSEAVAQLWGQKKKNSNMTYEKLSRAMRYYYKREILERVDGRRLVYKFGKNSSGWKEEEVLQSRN
# In short: as §1
# [8] = target: CRX (Homo sapiens, UniProt O43186 1-299); settings: protein: recombinant; tags: N-terminal GST; dsDNA, one strand shown
# In short: as §1
# [9] = target: ETV1 (Homo sapiens, UniProt P50549 1-477); settings: protein: recombinant; tags: N-terminal GST; dsDNA, one strand shown
# In short: as §1
# [10] = target: T5, ERF (Homo sapiens, UniProt P50548 1-548); settings: protein: recombinant; tags: N-terminal GST; dsDNA, one strand shown
# T5 sequence: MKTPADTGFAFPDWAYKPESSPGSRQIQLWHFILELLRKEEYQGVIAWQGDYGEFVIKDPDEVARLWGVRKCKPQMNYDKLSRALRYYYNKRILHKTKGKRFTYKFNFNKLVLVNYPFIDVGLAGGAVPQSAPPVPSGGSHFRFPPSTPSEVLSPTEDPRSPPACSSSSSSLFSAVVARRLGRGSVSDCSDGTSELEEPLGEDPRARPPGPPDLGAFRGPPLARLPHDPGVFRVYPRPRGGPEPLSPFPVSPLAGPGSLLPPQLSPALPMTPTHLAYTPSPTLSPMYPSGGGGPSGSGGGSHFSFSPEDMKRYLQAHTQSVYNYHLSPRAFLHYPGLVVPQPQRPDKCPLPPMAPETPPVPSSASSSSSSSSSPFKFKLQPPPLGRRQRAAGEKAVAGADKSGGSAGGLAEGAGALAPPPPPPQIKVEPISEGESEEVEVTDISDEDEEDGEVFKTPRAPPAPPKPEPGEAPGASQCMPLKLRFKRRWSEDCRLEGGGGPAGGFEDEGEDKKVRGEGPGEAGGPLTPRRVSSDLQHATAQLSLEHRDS
# In short: as §1
# [11] = target: T6, ETV3L (Homo sapiens, UniProt Q6ZN32 1-361); settings: protein: recombinant; tags: N-terminal GST; dsDNA, one strand shown
# T6 sequence: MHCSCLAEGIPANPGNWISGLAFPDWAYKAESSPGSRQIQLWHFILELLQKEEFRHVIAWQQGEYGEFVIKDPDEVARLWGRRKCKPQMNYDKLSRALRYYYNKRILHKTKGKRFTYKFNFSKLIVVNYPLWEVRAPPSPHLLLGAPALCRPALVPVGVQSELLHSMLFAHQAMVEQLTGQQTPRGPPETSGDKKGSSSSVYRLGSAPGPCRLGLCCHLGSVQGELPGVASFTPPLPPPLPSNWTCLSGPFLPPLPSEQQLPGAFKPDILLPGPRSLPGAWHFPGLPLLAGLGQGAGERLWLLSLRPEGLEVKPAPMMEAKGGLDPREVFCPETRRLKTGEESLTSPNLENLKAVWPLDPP
# In short: as §1
# [12] = target: T7, ETS2 (Homo sapiens, UniProt P15036 1-469); settings: protein: recombinant; tags: N-terminal GST; dsDNA, one strand shown
# T7 sequence: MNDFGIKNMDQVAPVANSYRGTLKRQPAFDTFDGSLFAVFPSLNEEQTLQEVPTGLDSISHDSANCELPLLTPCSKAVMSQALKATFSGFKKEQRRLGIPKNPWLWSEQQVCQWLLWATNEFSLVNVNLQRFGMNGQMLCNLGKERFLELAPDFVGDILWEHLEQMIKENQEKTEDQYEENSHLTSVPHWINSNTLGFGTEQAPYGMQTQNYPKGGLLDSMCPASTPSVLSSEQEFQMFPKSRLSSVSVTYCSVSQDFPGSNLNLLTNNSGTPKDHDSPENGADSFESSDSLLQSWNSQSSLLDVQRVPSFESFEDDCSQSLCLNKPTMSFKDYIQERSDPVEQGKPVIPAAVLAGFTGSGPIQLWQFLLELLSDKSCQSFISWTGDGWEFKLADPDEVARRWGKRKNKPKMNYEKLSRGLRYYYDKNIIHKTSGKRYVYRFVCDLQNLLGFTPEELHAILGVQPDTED
# In short: as §1
# [13] = target: T8, SPDEF (Homo sapiens, UniProt O95238 1-335); settings: protein: recombinant; tags: N-terminal GST; dsDNA, one strand shown
# T8 sequence: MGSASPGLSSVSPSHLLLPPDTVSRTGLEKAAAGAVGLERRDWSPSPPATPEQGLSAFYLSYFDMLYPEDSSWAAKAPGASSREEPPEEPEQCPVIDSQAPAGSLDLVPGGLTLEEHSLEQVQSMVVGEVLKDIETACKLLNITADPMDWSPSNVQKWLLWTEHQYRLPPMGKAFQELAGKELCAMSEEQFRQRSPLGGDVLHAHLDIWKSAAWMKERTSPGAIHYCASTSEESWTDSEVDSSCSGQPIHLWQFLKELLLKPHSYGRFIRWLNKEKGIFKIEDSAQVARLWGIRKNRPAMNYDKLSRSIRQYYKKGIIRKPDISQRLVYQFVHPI
# In short: as §1
# [14] = target: T9, ETV7 (Homo sapiens, UniProt Q9Y603 1-341); settings: protein: recombinant; tags: N-terminal GST; dsDNA, one strand shown
# T9 sequence: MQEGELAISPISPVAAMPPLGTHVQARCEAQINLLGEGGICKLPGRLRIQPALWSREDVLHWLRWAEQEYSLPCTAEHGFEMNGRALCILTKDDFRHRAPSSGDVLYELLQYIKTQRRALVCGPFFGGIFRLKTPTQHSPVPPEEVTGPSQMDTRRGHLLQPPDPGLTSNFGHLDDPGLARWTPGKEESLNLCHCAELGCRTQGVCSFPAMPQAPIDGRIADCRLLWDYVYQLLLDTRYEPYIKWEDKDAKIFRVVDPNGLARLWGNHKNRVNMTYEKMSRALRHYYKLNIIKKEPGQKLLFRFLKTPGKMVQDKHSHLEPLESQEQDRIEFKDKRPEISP
# In short: as §1
# [15] = target: T10, ELF5 (Homo sapiens, UniProt Q9UKW6-2 1-255); settings: protein: recombinant; tags: N-terminal GST; dsDNA, one strand shown
# T10 sequence: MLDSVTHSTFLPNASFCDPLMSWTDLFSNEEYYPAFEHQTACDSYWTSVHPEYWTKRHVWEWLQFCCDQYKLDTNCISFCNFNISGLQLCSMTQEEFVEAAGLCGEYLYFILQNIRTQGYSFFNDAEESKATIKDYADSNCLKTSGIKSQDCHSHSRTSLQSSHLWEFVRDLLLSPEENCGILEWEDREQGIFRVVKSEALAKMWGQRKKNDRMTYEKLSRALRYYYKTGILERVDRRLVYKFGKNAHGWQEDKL
# In short: as §1
# [16] = target: T11, ETV3 (Homo sapiens, UniProt P41162-2 1-143); settings: protein: recombinant; tags: N-terminal GST; dsDNA, one strand shown
# T11 sequence: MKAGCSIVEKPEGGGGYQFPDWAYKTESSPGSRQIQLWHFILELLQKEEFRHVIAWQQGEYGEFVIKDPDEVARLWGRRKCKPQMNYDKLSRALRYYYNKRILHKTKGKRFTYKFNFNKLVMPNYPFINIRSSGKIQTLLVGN
# In short: as §1
# [17] = target: ETV6 (Homo sapiens, UniProt P41212 1-452); settings: protein: recombinant; tags: N-terminal GST; dsDNA, one strand shown
# In short: as §1
# Chain of ELF4 (Q99607 whole entry): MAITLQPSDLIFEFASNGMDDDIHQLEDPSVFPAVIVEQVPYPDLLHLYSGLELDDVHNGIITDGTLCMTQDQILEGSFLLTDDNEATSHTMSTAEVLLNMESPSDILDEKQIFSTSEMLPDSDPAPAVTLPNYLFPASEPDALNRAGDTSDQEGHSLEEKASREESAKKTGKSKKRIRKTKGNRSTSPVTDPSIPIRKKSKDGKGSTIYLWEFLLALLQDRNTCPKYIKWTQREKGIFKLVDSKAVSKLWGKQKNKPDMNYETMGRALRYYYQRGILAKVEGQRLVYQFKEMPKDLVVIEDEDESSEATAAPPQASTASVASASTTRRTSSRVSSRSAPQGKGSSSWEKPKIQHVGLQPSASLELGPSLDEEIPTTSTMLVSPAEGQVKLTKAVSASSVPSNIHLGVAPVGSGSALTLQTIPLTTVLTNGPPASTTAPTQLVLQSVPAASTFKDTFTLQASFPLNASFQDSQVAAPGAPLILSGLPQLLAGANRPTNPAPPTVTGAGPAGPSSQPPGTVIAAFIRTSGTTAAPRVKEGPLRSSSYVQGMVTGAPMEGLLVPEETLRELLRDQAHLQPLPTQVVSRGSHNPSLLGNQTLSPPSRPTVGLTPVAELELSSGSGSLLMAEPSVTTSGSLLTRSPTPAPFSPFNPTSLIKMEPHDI
# Chain of CRX (O43186 whole entry): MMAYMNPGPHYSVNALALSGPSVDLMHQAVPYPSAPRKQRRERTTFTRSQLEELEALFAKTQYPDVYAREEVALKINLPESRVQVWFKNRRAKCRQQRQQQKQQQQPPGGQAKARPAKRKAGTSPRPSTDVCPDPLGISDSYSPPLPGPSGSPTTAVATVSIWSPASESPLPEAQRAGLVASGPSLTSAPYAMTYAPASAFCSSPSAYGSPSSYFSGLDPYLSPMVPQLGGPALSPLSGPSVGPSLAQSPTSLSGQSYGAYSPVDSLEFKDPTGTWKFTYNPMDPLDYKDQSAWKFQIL
# Chain of ETV6 (P41212 whole entry): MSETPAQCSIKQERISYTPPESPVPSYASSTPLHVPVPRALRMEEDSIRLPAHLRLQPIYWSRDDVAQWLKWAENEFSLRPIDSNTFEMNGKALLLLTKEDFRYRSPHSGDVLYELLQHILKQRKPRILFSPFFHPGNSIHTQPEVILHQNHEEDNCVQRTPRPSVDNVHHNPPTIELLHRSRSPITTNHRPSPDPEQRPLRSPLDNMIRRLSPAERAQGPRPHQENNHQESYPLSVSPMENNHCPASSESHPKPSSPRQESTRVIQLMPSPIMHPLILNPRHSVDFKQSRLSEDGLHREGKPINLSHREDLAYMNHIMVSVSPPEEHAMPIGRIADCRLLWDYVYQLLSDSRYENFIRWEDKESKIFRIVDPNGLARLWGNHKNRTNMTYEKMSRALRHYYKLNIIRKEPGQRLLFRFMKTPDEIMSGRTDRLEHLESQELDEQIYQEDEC
# Chain of HSF1 (Q00613 whole entry): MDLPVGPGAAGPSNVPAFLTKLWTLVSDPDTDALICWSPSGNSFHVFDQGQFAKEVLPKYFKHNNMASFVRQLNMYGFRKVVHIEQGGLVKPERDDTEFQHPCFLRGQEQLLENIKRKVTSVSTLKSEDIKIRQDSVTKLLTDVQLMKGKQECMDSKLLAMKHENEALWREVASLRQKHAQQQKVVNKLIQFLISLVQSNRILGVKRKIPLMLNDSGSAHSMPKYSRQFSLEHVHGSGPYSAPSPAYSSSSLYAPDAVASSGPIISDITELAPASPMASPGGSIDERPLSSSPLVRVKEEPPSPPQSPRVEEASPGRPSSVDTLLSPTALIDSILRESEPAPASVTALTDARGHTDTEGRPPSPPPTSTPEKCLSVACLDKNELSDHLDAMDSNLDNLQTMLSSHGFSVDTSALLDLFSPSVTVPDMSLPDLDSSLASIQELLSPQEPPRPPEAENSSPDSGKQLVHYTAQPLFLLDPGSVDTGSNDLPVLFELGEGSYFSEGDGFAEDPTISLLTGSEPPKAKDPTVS
# Chain of ETV1 (P50549 whole entry): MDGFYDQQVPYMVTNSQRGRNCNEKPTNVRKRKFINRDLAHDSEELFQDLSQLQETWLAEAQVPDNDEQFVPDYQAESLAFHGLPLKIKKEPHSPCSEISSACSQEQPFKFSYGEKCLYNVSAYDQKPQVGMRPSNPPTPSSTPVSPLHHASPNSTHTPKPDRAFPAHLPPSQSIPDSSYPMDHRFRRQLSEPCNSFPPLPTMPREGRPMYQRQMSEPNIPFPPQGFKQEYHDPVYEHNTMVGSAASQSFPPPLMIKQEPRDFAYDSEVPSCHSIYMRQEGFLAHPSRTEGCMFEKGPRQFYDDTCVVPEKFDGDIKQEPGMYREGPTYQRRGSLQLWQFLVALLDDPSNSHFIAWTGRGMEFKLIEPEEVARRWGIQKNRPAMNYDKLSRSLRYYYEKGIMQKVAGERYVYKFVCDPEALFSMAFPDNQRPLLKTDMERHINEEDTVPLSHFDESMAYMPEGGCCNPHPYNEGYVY
# Chain of ETV5 (P41161 whole entry, the tested form may be a part): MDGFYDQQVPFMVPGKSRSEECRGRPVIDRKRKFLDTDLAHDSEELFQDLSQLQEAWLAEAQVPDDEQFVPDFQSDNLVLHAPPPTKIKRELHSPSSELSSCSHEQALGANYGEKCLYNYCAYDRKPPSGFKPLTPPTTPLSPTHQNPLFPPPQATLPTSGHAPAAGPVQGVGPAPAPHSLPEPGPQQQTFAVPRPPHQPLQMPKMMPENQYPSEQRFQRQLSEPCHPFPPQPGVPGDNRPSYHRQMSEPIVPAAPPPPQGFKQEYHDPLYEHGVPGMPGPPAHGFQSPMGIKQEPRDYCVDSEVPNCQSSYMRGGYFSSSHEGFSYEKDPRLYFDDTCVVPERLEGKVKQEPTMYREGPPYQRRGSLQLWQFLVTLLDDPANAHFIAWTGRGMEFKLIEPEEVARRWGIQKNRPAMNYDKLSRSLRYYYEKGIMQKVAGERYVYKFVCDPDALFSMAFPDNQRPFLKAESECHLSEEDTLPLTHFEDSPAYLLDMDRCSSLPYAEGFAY
sequence,measurement,setting,value
AAGAAG,binding signal,[1],"1.08 fold enrichment (6-mer frequency, TF over GST control)"
same,binding signal,[2],"1.44 fold enrichment (6-mer frequency, TF over GST control)"
same,binding signal,[3],"1.23 fold enrichment (6-mer frequency, TF over GST control)"
same,binding signal,[4],"1.06 fold enrichment (6-mer frequency, TF over GST control)"
same,binding signal,[5],"1.18 fold enrichment (6-mer frequency, TF over GST control)"
same,binding signal,[6],"1.19 fold enrichment (6-mer frequency, TF over GST control)"
same,binding signal,[7],"1.26 fold enrichment (6-mer frequency, TF over GST control)"
same,binding signal,[8],"1.21 fold enrichment (6-mer frequency, TF over GST control)"
same,binding signal,[9],"1.1 fold enrichment (6-mer frequency, TF over GST control)"
same,binding signal,[10],"1.01 fold enrichment (6-mer frequency, TF over GST control)"
same,binding signal,[11],"1.04 fold enrichment (6-mer frequency, TF over GST control)"
same,binding signal,[12],"1.04 fold enrichment (6-mer frequency, TF over GST control)"
same,binding signal,[13],"1.01 fold enrichment (6-mer frequency, TF over GST control)"
same,binding signal,[14],"1.16 fold enrichment (6-mer frequency, TF over GST control)"
same,binding signal,[15],"1.12 fold enrichment (6-mer frequency, TF over GST control)"
same,binding signal,[16],"1.05 fold enrichment (6-mer frequency, TF over GST control)"
same,binding signal,[17],"1.16 fold enrichment (6-mer frequency, TF over GST control)"
